One experiment relates to SERPINA7 (gene 6906). The experiment is described as follows: CCTE_GLTED_hTBG: CCTE's human Thyroxine-binding Globulin (TBG) Inhibition Assay, Great Lakes Toxicology and Ecology Division (GLTED) Lab (AID 2284343).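 Also: active chemicals lower fluorescence versus DMSO baseline by displacing probe.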 An outline of the steps: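 Cell-free binding assay in which human TBG is incubated with test chemical for 2 hours and displacement of the fluorescent probe ANSA is read at 380 nm excitation/475 nm emission. Activity is fitted against DMSO as the negative control.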

Experiment [1] is described as follows: CCTE_Deisenroth_5AR_NBTE_acceptor: CCTE's 5alpha-reductase NanoBRET Target Engagement Assay - Autofluorescence Screen, Deisenroth Lab (AID 2284321; active = hit-call score of the fitted dose curve at least 0.9, where 1 is the maximum; inactive = score below 0.9;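 also: compound fluorescence in the acceptor channel under 460 nm excitation flags autofluorescence artifacts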). The settings on record: actives raise or lower the signal. On the procedure: CCTE_Deisenroth_5AR NBTE (5alpha-reductase NanoBRET Target Engagement Assay) is a cell-based, single-readout assay that uses HEK293T, a human kidney cell line, with measurements taken at 5 hours after chemical dosing in a 384 well plate. This assay includes a primary and secondary screen as well as an autofluorscence screen.CCTE_Deisenroth_5AR NBTE_acceptor is one of four assay components measured from the CCTE_Deisenroth_5AR NBTE assay. It is designed to make measurements of resonant fluorescence generated by bioluminescent energy transfer to a target fluorophore, as detected by fluorescence intensity emission signals using spectrometry technology.Data from the assay component CCTE_Deisenroth_5AR NBTE_acceptor was analyzed into 1 assay endpoint. This assay endpoint, CCTE_Deisenroth_5AR NBTE_acceptor, was analyzed with bidirectional fitting relative to DMSO as the negative control and baseline of activity. Using a type of inducible reporter, gain or loss-of-signal activity can be used to understand changes in the acceptor fluorescence as related to 5alpha-reductase catalytic function. Furthermore, this assay endpoint can be referred to as a secondary readout, because this assay has produced multiple assay endpoints where this one serves an artifact detection function.
Chemicals from the blinded ToxCast library were diluted 1000-fold in DMSO to an assumed nominal concentration of 100 uM. Samples were scanned in three independent runs (n=3) on a multi-mode plate reader at a fixed excitation wavelength of 460 nm with emission filter set at […]. For reference, tracer was included at DMSO-solubilized concentrations of 100 uM (the top tested concentration for each test chemical) and 600 nM (the final working concentration of the tracer probe).

A further experiment concerns SRD5A2 (gene 6716). Briefly: CCTE_Deisenroth_5AR_NBTE_ratio: CCTE's 5alpha-reductase NanoBRET Target Engagement Assay - Ratio, Deisenroth Lab (AID 2284322; active = hit-call score of the fitted dose curve at least 0.9, where 1 is the maximum; inactive = score below 0.9). The settings on record: actives raise or lower the signal. An outline of the steps: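 Reverse-transfect HEK293T with pNLF1-C-SRD5A2, express 20 h. Pre-incubate cells with chemical 3 h (8-point series, 10 nM - 29.9 uM, duplicate). Add testosterone tracer, 2 h more. Add substrate/inhibitor, read donor and acceptor emission.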
A general note: BRET reads energy transfer from a luciferase to a nearby fluorophore.

A short description of experiment [2]: IUF_NPC1_cytotoxicity_72hr: Cytotoxicity Assessment at 72 hours in the Leibniz Research Institute for Environmental Medicine (IUF) Neural Progenitor Cell Proliferation Assay (NPC1) (AID 2284332).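 Also: rising LDH signal means more cytotoxicity.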 Summed up:
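Single human fetal cortex neural progenitor spheres (GW 16-19, 0.25-0.35 mm) in EGF/FGF proliferation medium were exposed to compound for 72 h at 37C without renewal. Medium LDH release was read as resorufin fluorescence and fitted as gain-of-signal.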

Experiment [3] can be described thus: CCTE_Mundy_HCI_iCellGluta_NOG_NeuronCount: CCTE's Neurite Outgrowth Assay in iCellGluta cells for Neuron Count, Mundy Lab (AID 2284340).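 Also: cells fixed about 48 h after compound addition.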 An outline of the steps:
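Neuron count read by automated high-content imaging of Hoechst 33342 and betaIII-tubulin/Alexa Fluor-488 labelling in human iPSC glutamatergic neurons. Activity fitted relative to DMSO.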

Experiment [4] in a line: CCTE_Mundy_HCI_iCellGluta_NOG_NeuriteCount: CCTE's Neurite Outgrowth Assay in iCellGluta cells for Neurite Count, Mundy Lab (AID 2284342).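 Also: chemical exposure about 48 hours starting 2 hours after plating.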
Experiment [5] is described as follows: TAMU_PeakParms_SingleDonor1434_Asystole: Texas A&M University (TAMU) 1.5-hr Human Induced Pluripotent Stem Cell (iPSC)-derived Cardiomyocytes Calcium (Ca+2) Flux Assay for Cardiotoxicity: Asystole (quiescence of beating) (AID 2284328). An outline of the steps: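 Human iPSC-derived cardiomyocytes (donor 1434) were exposed to 0.2, 1, 10 and 100 uM compound in 0.5% DMSO for 90 min at 37C. Ca2+-dye fluorescence gave average peak frequency; POD is EC95, a 95% beat-rate drop versus DMSO.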

The nature of experiment [6]: VALA_MIGHUV1_ScratchOnly_CellCount: Viability Assessment in the VALA Sciences human Umbilical Vein Endothelial Cell Migration (MIGHUV) Assay, Scratch Wound Inhibited Recovery (AID 2284327). As for the experimental part:
VALA_MIGHUV1_ScratchOnly is a cell-based, multiplexed assay that uses umbilical vein-derived endothelial cells (HUVEC). Measurements were taken 24 hours after chemical dosing in a 96-well plate.VALA_MIGHUV1_ScratchOnly_CellCount is the one of two assay components measured from the VALA_MIGHUV1_ScratchOnly assay. It is designed to make measurements of viability, a form of viability reporter, as detected with fluorescence intensity signals by HCS Fluorescent Imaging technology. Data from the assay component VALA_MIGHUV1_ScratchOnly_CellCount was analyzed at the endpoint, VALA_MIGHUV1_ScratchOnly_CellCount, in the positive analysis fitting direction relative to DMSO as the negative control and baseline of activity. Using a type of viability reporter, loss-of-signal activity can be used to understand viability. To generalize the intended target to other relatable targets, this assay endpoint is annotated to the cell cycle intended target family, where the subfamily is cell count.
Cells were seeded on 384-well microplates (day-0) at a density of 9000 cells per well for detection of wound area recovery or 4000 cells per well for detection of beta-catenin (CTNB) immunoreactivity and incubated in Endothelial Cell Growth Medium (CAI, San Diego; catalog 211-500). After 24 hours of culture, the HUVEC plates were scratched using a custom scratch head with the Bravo liquid handling system. […]

Experiment [7] is described as follows: VALA_MIGHUV1_ScratchOnly_WoundArea: VALA Sciences human Umbilical Vein Endothelial Cell Migration (MIGHUV) Assay, Area of Scratch Wound Inhibited Recovery (AID 2284336). As for the experimental part: VALA_MIGHUV1_ScratchOnly is a cell-based, multiplexed assay that uses umbilical vein-derived endothelial cells (HUVEC). Measurements were taken 24 hours after chemical dosing in a 96-well plate.VALA_MIGHUV1_ScratchOnly_WoundArea is the one of two assay components measured from the VALA_MIGHUV1_ScratchOnly assay. It is designed to make measurements of endothelial migration, a form of morphology reporter, as detected with fluorescence intensity signals by HCS Fluorescent Imaging technology. Data from the assay component VALA_MIGHUV1_ScratchOnly_WoundArea was analyzed at the endpoint, VALA_MIGHUV1_ScratchOnly_WoundArea, in the positive analysis fitting direction relative to DMSO as the negative control and baseline of activity. Using a type of morphology reporter, gain-of-signal activity can be used to understand developmental effects. To generalize the intended target to other relatable targets, this assay endpoint is annotated to the neurodevelopment intended target family, where the subfamily is migration.
Cells were seeded on 384-well microplates (day-0) at a density of 9000 cells per well for detection of wound area recovery or 4000 cells per well for detection of beta-catenin (CTNB) immunoreactivity and incubated in Endothelial Cell Growth Medium (CAI, San Diego; catalog 211-500). […]

Experiment [8] can be described thus: VALA_TUBIPS_Agonist_CellCount: Viability Assessment in the VALA Sciences human iPS-derived Endothelial Tubule Formation (TUBIPS) Agonism Assay (AID 2284338).

Results filed as inconclusive are left out. Where a structure was tested more than once in an assay, its records may differ in their call. Calls of active or inactive are those of the source. The calls were made as follows, unless noted: active = hit-call score of the fitted dose curve at least 0.9, where 1 is the maximum; inconclusive = response in the unintended direction; inactive = score below 0.9.

The AC50 is the concentration giving half of the maximal activity seen. As to `CCCCC(O)(Cn1cncn1)c1ccc(Cl)cc1Cl` (stereo not drawn), the AC50 with SERPINA7 (gene 6906) was 11.3 µM (active).
As to `COP(=S)(OC)SCn1nnc2ccccc2c1=O`, the outcome (in experiment [1]; in the experiment with SRD5A2 (gene 6716); in [2]) was inactive. Besides, the AC50 in [3] and in [4] was 24.4 µM (active) throughout.
With `CC(C)Oc1cccc(NC(=O)c2ccccc2C(F)(F)F)c1`, the AC50 in the experiment on SERPINA7 (gene 6906) is 50 µM (active).
On to `Cc1c(COC(=O)[C@@H]2[C@H](/C=C(\Cl)C(F)(F)F)C2(C)C)cccc1-c1ccccc1`, for which the compound was called inactive in [2]. Further, the AC50 in experiment [3] was 12.8 µM (active); in [4], 10.6 µM (active).
Take `C=C(C)CN(CC)c1c([N+](=O)[O-])cc(C(F)(F)F)cc1[N+](=O)[O-]`: in experiment [2], the compound was classed as inactive. Also, the results for the AC50 (in experiment [3]; in [4]; in the experiment on SERPINA7 (gene 6906)) were 31.1 µM (active), 26.5 µM (active) and 8.89 µM (active), respectively.
With `OC(c1ccc(Cl)cc1)(c1ccc(Cl)cc1)C(Cl)(Cl)Cl`, in the experiment on SERPINA7 (gene 6906), the AC50 is 5.3 µM (active).
In the case of `O=C1C2CC=CCC2C(=O)N1SC(Cl)(Cl)Cl` (stereo not drawn), the call (in experiment [1]; with SRD5A2 (gene 6716); in experiment [5]) was inactive.
Consider `CNC(=O)Oc1cccc2ccccc12`, for which the result in experiment [5], in experiment [2], in experiment [3] and in [4] was inactive.
For the compound `Cc1ccc(N=CN(C)C=Nc2ccc(C)cc2C)c(C)c1`, the call (in [1]; in the experiment on SRD5A2 (gene 6716)) was inactive.
Regarding `O=C(Nc1ccccc1-c1ccc(Cl)cc1)c1cccnc1Cl`, the result in experiment [2], in experiment [3] and in experiment [4] was inactive. Moreover, the figures for the AC50 in experiment [3] and in experiment [4] were 50 µM (active) and 38.3 µM (active), respectively.
Regarding `CS(=O)(=O)c1ccc(C(=O)C2C(=O)CCCC2=O)c([N+](=O)[O-])c1`, the call in [4] was inactive.
For `CCCN(CC)CC1COC2(CCC(C(C)(C)C)CC2)O1` (stereo not drawn), the compound was called inactive in the experiment with SERPINA7 (gene 6906).
Consider `CCCCOCN(C(=O)CCl)c1c(CC)cccc1CC`, for which the AC50 with SERPINA7 (gene 6906) is 19.1 µM (active).
Turning to `CCNC(=O)NC(=O)C(C#N)=NOC`, the compound was classed as inactive in experiment [2], in experiment [3] and in [4].
Regarding `CCSC(=O)N1CCCCCC1`, the compound was classed as inactive in experiment [2], in experiment [3] and in experiment [4].
For the compound `COC(=O)N(C(=O)N1CO[C@@]2(C(=O)OC)Cc3cc(Cl)ccc3C2=N1)c1ccc(OC(F)(F)F)cc1`, the compound was classed as inactive in experiment [2], in experiment [3] and in experiment [4].
With `CCCCC(C#N)(Cn1cncn1)c1ccc(Cl)cc1` (stereo not drawn), in experiment [5], the result was inactive.
Turning to `CO/N=C(/C1=NOCCO1)c1ccccc1Oc1ncnc(Oc2ccccc2Cl)c1F`, the AC50 was 39.4 µM (active) in experiment [3] and 24.4 µM (active) in experiment [4].
Consider `CC1(C)C(C=C(Cl)Cl)C1C(=O)OC(C#N)c1cccc(Oc2ccccc2)c1` (stereo not drawn), for which the compound was classed as inactive in [2] and in [3].
For the compound `CC1(C)CCC(=Cc2ccc(Cl)cc2)C1(O)Cn1cncn1` (stereo not drawn), the result (in experiment [1]; in the experiment on SRD5A2 (gene 6716)) was inactive. In the experiment on SERPINA7 (gene 6906), the AC50 is 36.4 µM (active).
`COCc1cnc(C2=NC(C)(C(C)C)C(=O)N2)c(C(=O)O)c1` (stereo not drawn): the call in experiment [6], in [7] and in experiment [8] was inactive.
On to `CS(=O)(=O)c1cc(C(F)(F)F)ccc1C(=O)c1cnoc1C1CC1`, for which the outcome in experiment [2], in experiment [3] and in experiment [4] was inactive.
Turning to `CCOC(=O)C(C)OC(=O)c1cc(Oc2ccc(C(F)(F)F)cc2Cl)ccc1[N+](=O)[O-]` (stereo not drawn), in the experiment with SERPINA7 (gene 6906), the call was inactive.
In the case of `N#CN=C1SCCN1Cc1ccc(Cl)nc1`, the result in [2], in experiment [3] and in experiment [4] was inactive.
On to `Cn1c(-c2ccccc2)cc(-c2ccccc2)[n+]1C`, for which the result in the experiment on SERPINA7 (gene 6906) was inactive.
For `CC(C)(C)C(=O)C(Oc1ccc(Cl)cc1)n1cncn1` (stereo not drawn), the result in [2], in [3] and in [4] was inactive.
For `CCOP(=O)(OCC)Oc1nc(Cl)c(Cl)cc1Cl`, in [2], the compound was called inactive. In addition, in the experiment on SERPINA7 (gene 6906), the AC50 is 14.9 µM (active).
For `CN/C(=N\[N+](=O)[O-])NCc1cnc(Cl)s1`, the compound was classed as inactive in [2], in experiment [3] and in experiment [4].

The record behind these values is PubChem BioAssay (EPA / NIEHS).
